Assay results reported in PubChem BioAssay AID588334 (Broad Institute, 2011).
Among all 300,000 compounds or so, about 2,300 (0.77%) were called active. This is one part of a sample in which actives are shown more often than they occur. Unmarked numbers belong to inactive results.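 How the source made its calls: active means mean activation of at least 80% with every replicate also reaching 80%; inconclusive means mean reaches 80% but some replicate falls short; inactive means the rest.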

Experiment: activators of MITF-driven TRPM1 promoter reporter, primary screen, cell-based, SK-MEL-5, luciferase, single point (AID 588334);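 further: 0% = neutral control wells and 100% = parthenolide positive control wells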
Conditions: SK-MEL-5 TRPM1-promoter luciferase, 24 h; at 12.5 µM; stronger effect = higher value; % of positive control, neutral wells = 0

With CCCNC(=O)c1c(Cl)cnn1-c1ccc(C)cc1 as the compound, how does the activation read?
Its activation is 69.7%.

For C=CCC[C@H](Cc1ccc(F)cc1)C(=O)OC[C@@H](NC(=O)[C@@H](CC=C)CC(=O)N[C@H](CO)Cc1ccccc1)C(C)(C)C, which activation is on record?
Its activation is -0.905%.

With CS(=O)(=O)N1CCc2nc(-c3ccccc3)sc2C1 as the compound, how does the activation read?
The activation was 92.1% (active).

Which activation does the source give for COc1ccc(CCC(=O)Nc2ccc(Cl)c(S(=O)(=O)N3CCOCC3)c2)cc1OC here?
Its activation is -5.06%.

With CCC(=O)c1cc(F)ccc1OCC(=O)Nc1ccc2c(c1)OCCO2 as the compound, how does the activation read?
Its activation is 22.6%.

For CSCCC(NS(=O)(=O)c1ccc(C)cc1)C(=O)N(C)CC(=O)Nc1ccccc1Br (configuration not stated), which activation is on record?
Its activation is -13.8%.

Which activation does the source give for COc1cccc(NCCC(=O)c2cccc([N+](=O)[O-])c2)c1 here?
Its activation is 85.6% (active).

For CC(C)Cc1nnc(N)s1, which activation is on record?
Its activation is -14.5%.

With COc1ccccc1N(CC(=O)Nc1ccc(C)cc1Cl)S(=O)(=O)c1cccs1 as the compound, how does the activation read?
Its activation is -4.34%.

With COC(=O)c1ccc(Nc2ncnc3sccc23)cc1 as the compound, how does the activation read?
The activation was 93.3% (active).

For O=C(Cc1ccc(S(=O)(=O)N2CCOCC2)s1)Nc1ccc(Br)c(C(F)(F)F)c1, which activation is on record?
The activation was 17.8%.

For Cc1cc([N+](=O)[O-])ccc1NC(=O)C1CCCO1 (configuration not stated), which activation is on record?
Its activation is -1.67%.

For CN(C)S(=O)(=O)c1ccc2oc(SCC(=O)Nc3ccccc3F)nc2c1, which activation is on record?
Its activation is 114% (active).

For O=C(NCCSc1ccccc1)c1ccco1, which activation is on record?
The activation was 61.4%.

Which activation does the source give for Cc1ccccc1C(=O)Nc1ccccc1Sc1ccccc1 here?
The activation was -5.99%.

With O=C(COC(=O)c1ccc2c(c1)OCCO2)NCc1ccccc1Cl as the compound, how does the activation read?
The activation was 4.3%.

For CC1C(C)N(C(=O)CCl)c2ccccc2N1C(=O)CCl (configuration not stated), which activation is on record?
Its activation is -89.8%.

With Cc1cccc(NC(=O)COc2ccc(Br)cc2C)n1 as the compound, how does the activation read?
The activation was 198% (active).

Which activation does the source give for O=C(NN=Cc1ccccc1)c1ccccc1 here?
The activation was 55%.

With CCN1CCC(O)(/C=C/c2ccc(C)cc2)C(C(=O)/C=C/c2ccc(C)cc2)C1 (configuration not stated) as the compound, how does the activation read?
Its activation is -75.9%.

For Clc1ccc(-c2csc(-c3ccncc3)n2)cc1, which activation is on record?
The activation was 33.5%.

With COc1ccc(-c2cc3ncccc3cn2)cc1 as the compound, how does the activation read?
Its activation is 72%.

Which activation does the source give for CC(C#N)OC(=O)c1cccnc1SCC(=O)Nc1ccc2c(c1)OCO2 (configuration not stated) here?
Its activation is -11.6%.

For N#CCc1c[nH]c2ccc([N+](=O)[O-])cc12, which activation is on record?
The activation was 11.4%.

With c1ccc(CSc2nnc(-c3ccco3)n2Cc2ccccc2)cc1 as the compound, how does the activation read?
The activation was 94.3% (active).

With Cc1cccc(NC(=O)Nc2ccc(OCc3ccccc3)cc2)n1 as the compound, how does the activation read?
Its activation is -1.41%.

For Cc1cc(OCCCC(=O)Nc2cc(S(=O)(=O)N3CCOCC3)ccc2N2CCOCC2)ccc1Cl, which activation is on record?
The activation was 2.58%.
